High-throughput results as filed in PubChem.
HCV inh – qHTS Assay for Inhibitors of Hepatitis C Virus (HCV); Huh7.5.1 HCVcc-Cre infection, luciferase reporter, 44 h; Potency, µM (top dose mostly 41.8 µM), inactives show at the top dose activity change, negative = inhibition, hits mostly inhibitors; 340,000 tested, 3.4% active; note: potency is the fitted concentration of half-maximal effect
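A cell-based infection assay in which seeded cells (1,000 per well) receive test compound after 4 h, are inoculated with HCVcc-Cre at approximately 0.5 moi, and are incubated 44 h before luminescence detection.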
Giardia FBPA inh – qHTS Assay for Inhibitors of Fructose-1,6-bisphosphate Aldolase from Giardia Lamblia. purified Giardia FBPA. Potency, µM (series often up to 59.6 µM), for inactives: at the highest dose activity, negative = inhibition, hits mostly inhibitors. 290,000 tested, 0.71% active. AID 2451, 2010; note: potency is the fitted concentration of half-maximal effect; nearly all actives have a fitted effect of over 55% in size
Target sequence (A8B2U2 whole entry, looked up): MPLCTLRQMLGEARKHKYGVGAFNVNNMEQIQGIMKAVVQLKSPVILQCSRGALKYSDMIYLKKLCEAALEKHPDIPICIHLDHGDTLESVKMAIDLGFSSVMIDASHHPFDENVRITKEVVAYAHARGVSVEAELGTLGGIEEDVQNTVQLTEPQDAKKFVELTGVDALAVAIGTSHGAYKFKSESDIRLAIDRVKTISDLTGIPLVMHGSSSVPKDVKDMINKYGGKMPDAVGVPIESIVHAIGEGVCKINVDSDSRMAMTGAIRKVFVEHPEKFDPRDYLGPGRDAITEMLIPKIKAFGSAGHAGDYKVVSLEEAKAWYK
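40 nM FBPA preincubated 10 min at RT with compound (up to 57.5 uM final), then substrate plus GAPDH/TPI/NAD/arsenate coupling and diaphorase/resazurin added. Fluorescence read after 20 min at RT, 525/598 nm.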
Vaccinia Venus – qHTS for Stage-Specific Inhibitors of Vaccinia Orthopoxvirus: Venus Reporter Primary qHTS; Vaccinia virus Venus reporter expression, fluorescence; Potency, µM (highest dose often 36.5 µM), without a hit: at the top dose activity change, negative = inhibition, usual class: inhibitors; 330,000 tested, 0.46% active; AID 720580, 2013; calls by dose curve; tested in A549 cells; note: potency is the fitted concentration of half-maximal effect; nearly all actives have a fitted effect of over 30% in size
FMDV inh – High Throughput Screening for Foot and Mouth Disease Virus Antivirals; Potency, µM (highest dose often 57.9 µM), for inactives: at the top dose activity change, negative = inhibition, hits mostly inhibitors; 410,000 tested, 1.2% active; FMDV antiviral cell-based qHTS; calls by dose curve; tested in HEK293T cells; note: read-out not given here; potency is the fitted concentration of half-maximal effect; nearly all actives have a fitted effect of over 45% in size
Vaccinia mCherry – qHTS for Stage-Specific Inhibitors of Vaccinia Orthopoxvirus: mCherry Reporter Primary qHTS | Vaccinia virus mCherry reporter infection, fluorescence | Potency, µM (titrated, usually from 36.5 µM), inactives show at the highest dose activity change, negative = inhibition, most hits filed as inhibitors | 310,000 tested, 0.63% active; calls by dose curve; tested in A549 cells; note: potency is the fitted concentration of half-maximal effect; nearly all actives have a fitted effect of over 35% in size
HCMV inh – qHTS Assay for inhibitors of the human cytomegalovirus (HCMV) | activity change, negative = inhibition, % at 57.5 µM | 410,000 tested, 4.5% active | HFF cells, HCMV-luciferase reporter, 72 h; hits give low values; in the data active = activity change below about -60%; inconclusive = no clear call, values can overlap the other calls; inactive = above about -39%
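After 16 h attachment at 37C, HFF cells received test compound and HCMV-luciferase (1 PFU/cell); reporter luminescence read 72 h later, data normalized against buffer-only and known inhibitor Salinomycin.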
* = called active by the depositor; i = inactive; ? = inconclusive; nt = no result given; + = active, no number; [ ] = dose if it differs, or a comment. The list is not random: actives were taken first. Their share in the collection is about 7.5%. Unless noted, calls come from the whole dose curve; as a rule, active = well fitted curve in the direction sought with a large enough effect; inconclusive = small, poorly fitted or top-dose-only effect, or another doubt; inactive = no such curve, though single readings can be large; an effect the other way counts as inactive or inconclusive. % is set by controls: 0 for no effect and ±100 for the full control effect.

SMILES | HCV inh | Giardia FBPA inh | Vaccinia Venus | FMDV inh | Vaccinia mCherry | HCMV inh
Cc1noc(C)c1C(=O)OCC(=O)Nc1ncc(Cl)c(C)c1Cl | -9% | nt | -7% | -2% | -14% | -31
O=C(NCCN1C(=O)S/C(=C/c2cccnc2)C1=O)c1cccs1 | 2% | nt | nt | -7% | nt | -15
CCN(CC)c1ccc(NC(=O)CSc2nnc3nc(C)cc(C)n23)cc1 | 10% | 2% | -24% | -14% | -20% | -107*
c1csc(-n2nc3ccccc3n2)c1 | -28% | 0% | 0% | 10% | nt | -66*
CN1CCN(C(=O)CCCN2C(=O)/C(=C/c3cccc(Br)c3)SC2=S)CC1 | 6.3µM* | 9% | 47% | -7% | -25% | -84*
Cc1cccc(OCCn2cccc2/C=C2/C(=O)NC(=O)N(Cc3ccco3)C2=O)c1 | -7% | -2% | -8% | -2% | i | 21
Cc1cccc(NC(=O)CNC(=O)CSc2ncccn2)c1C | 11% | nt | -6% | -14% | -5% | -9
NCCc1nnc(SCC(=O)c2ccc(Cl)cc2)o1 | -3% | 0% | -10% | 5% | i | -4
CCCCCc1cc(O)c2c3c(c(=O)oc2c1)CN(C)CC3 | 10µM* | -3% | nt | 10% | nt | -34
O=C(Nc1ccccc1Cl)NC1(C(=O)NCCCN2CCOCC2)CCCCC1 | 15% | 0% | -13% | -9% | -4% | -62*
Cc1cnc(NC(=O)CC(C)c2ccccc2)s1 (stereo not given) | ? | 6% | -21% | 3% | -13% | -68*
COc1cc(Br)cc(/C=C/c2ccc3cccc(O)c3n2)c1OC | -11% | 17% | nt | -19% | nt | -17
CCCn1c(=O)c(C(=O)NCCc2ccccc2)c(O)c2ccccc21 | -20% | 3% | -17% | 15% | -16% | -20
N#C/C(=C\c1c(Oc2ccc(F)cc2)nc2ccccn2c1=O)c1nc2ccccc2s1 | nt | nt | 3% | -12% | -10% | 0
O=C(NC1CCCC1)c1ccc(Cl)c(S(=O)(=O)N2CCCCC2)c1 | 35µM* | -2% | -7% | -13% | i | -40
O=C(NC(=S)N1CCCC(C(F)(F)F)C1)c1ccc(F)cc1 (stereo not given) | 9% | ? | -5% | 3% | -1% | -66*
COc1ccc(C(=O)Nc2ccc(N3CCN(C(=O)c4ccccc4)CC3)cc2)cc1[N+](=O)[O-] | ? | 0% | -14% | ? | -19% | -35
Nc1nonc1C(=O)N/N=C/c1cc(Br)ccc1O | 11µM* | 0% | ? | 44% | ? | -8
CCCCN1CC[C@H]2C=CC[C@@H](C(=O)NC3CCCCC3)[C@H]2C1=O | nt | nt | -18% | nt | i | nt
COc1ccc2c3c([nH]c2c1)[C@@H]1C[C@@H]2[C@@H](C[C@H](O)[C@H](OC)[C@H]2C(=O)O)CN1CC3 | nt | -12%[21.7 µM] | nt | nt | nt | nt
CCOc1ccc2ncc(S(=O)(=O)c3ccccc3)c(N3CCC4(CC3)OCCO4)c2c1 | 1% | -1% | nt | nt | nt | ?
O=C(Nc1ccc2c(c1)OCCO2)c1cc2ccccc2o1 | 22µM* | ? | 9% | -35% | 3% | 117
O=C1c2cccc(OCc3ccc(F)cc3)c2CCN1Cc1ccc(F)cc1 | 6.3µM* | -2% | ? | ? | ? | -82*
O=C(CCS(=O)(=O)c1ccc(Br)cc1)N1CCN(c2ccc(Cl)cc2)CC1 | -10% | 4% | nt | ? | nt | -79*
COc1cc(/C=C/c2ccc3cccc([N+](=O)[O-])c3n2)ccc1OCC(=O)O | 8% | -13% | nt | 30% | nt | 0
SMILES | HCV inh | Giardia FBPA inh | Vaccinia Venus | FMDV inh | Vaccinia mCherry | HCMV inh
CC1=Nc2ccccc2N=C(NC(=O)CN2CCN(c3ccc(F)cc3)CC2)C1c1ccccc1 (stereo not given) | -4% | -4% | -5% | ? | -3% | -37
O=C(Nc1nc(-c2ccccn2)cs1)c1cc(Cl)ccc1[N+](=O)[O-] | 10µM* | ? | ? | -24% | ? | -99*
CCCCNC(=O)CCc1c(C)nc2nc(-c3cc(OC)cc(OC)c3)nn2c1C | 0% | 2% | nt | -24% | nt | -95*
Cc1nn(C)cc1CN1CCCC(C(=O)c2ccc(-c3ccccc3)c(F)c2)C1 (stereo not given) | 10µM* | -1% | -17% | -9% | i | ?
COc1cc2nc(C#N)nc(N)c2cc1OC | nt | nt | -6% | nt | -10% | nt
COc1ccccc1N1CCN(c2ncc3c(n2)CCN(Cc2ccccc2F)C3)CC1 | nt | nt | -15% | -12% | -9% | 1
CS(=O)(=O)N1CCc2ccc(NC(=O)C3CCCO3)cc2C1 (stereo not given) | 7% | nt | -4% | -1% | -2% | 22
O=C(CSc1oc(-c2ccco2)nc1S(=O)(=O)c1ccccc1)NCC1CCCO1 (stereo not given) | 1% | -2% | 12% | 2% | nt | -35
COc1ccc(/C=C2/N=C(SCC(=O)Nc3cc(C)on3)N(c3ccccc3)C2=O)cc1 | 5% | 6% | -10% | -12% | -7% | -6
COc1cc(OC)c(OC)cc1CN1CCc2nc(N3CCN(c4ccccc4F)CC3)ncc2C1 | nt | nt | ? | 11µM* | ? | -21
CCc1ccc(OCC(=O)NNC(=O)c2cc(S(=O)(=O)N(C)C)ccc2N2CCCC2)cc1 | 2% | nt | -7% | -12% | i | -4
C=C[C@H](Cc1ccccc1)N(Cc1ccccc1)S(=O)(=O)N(Cc1ccccc1)[C@H](C=C)Cc1ccccc1 | -3%[8.37 µM] | nt | -11% | ? | ? | -86*
COc1ccc(N2CCN(c3c(S(=O)(=O)c4ccccc4)cnc4ccc(OC)cc34)CC2)cc1 | 11µM* | 2% | -19% | 0% | i | ?
Cn1c(=O)c2[nH]c(COc3ccc(C(C)(C)C)cc3)nc2n(C)c1=O | 11µM* | 9% | nt | 20µM* | nt | nt
Fc1ccc(CCNc2ncnc3nc[nH]c23)cc1 | nt | nt | ? | nt | -19% | nt
